These results are taken from PubChem BioAssay AID651815 (National Center for Advancing Translational Sciences (NCATS), 2012).

SMILES strings stand for the structures. The whole screen tested about 2,100 compounds, of which about 1,100 (52%) were called active. Not shown: some 29% with an inconclusive outcome. Calls come from the whole dose curve; as a rule, active = well fitted inhibition curve with a large enough effect; inconclusive = small, poorly fitted or top-dose-only effect; inactive = no such curve, though single readings can be large or run the other way. The set was probably picked from earlier hits. The list shows a part of the results.
% is set by controls: 0 for no effect and ±100 for the full control effect; potency is the fitted concentration of half-maximal effect.

Chain of DNA dC->dU-editing enzyme APOBEC-3F (Homo sapiens) (Q8IUX4 whole entry, looked up): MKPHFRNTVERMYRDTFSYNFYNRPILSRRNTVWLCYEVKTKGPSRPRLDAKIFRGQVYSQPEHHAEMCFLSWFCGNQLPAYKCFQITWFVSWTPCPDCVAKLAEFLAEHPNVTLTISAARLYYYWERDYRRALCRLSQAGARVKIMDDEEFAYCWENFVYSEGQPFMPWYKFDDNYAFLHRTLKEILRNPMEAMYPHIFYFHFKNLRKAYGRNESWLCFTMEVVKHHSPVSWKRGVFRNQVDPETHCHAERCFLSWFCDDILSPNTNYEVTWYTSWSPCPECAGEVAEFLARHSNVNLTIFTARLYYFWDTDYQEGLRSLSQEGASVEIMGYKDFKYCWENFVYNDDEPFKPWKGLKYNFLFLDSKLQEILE

The target in this assay is DNA dC->dU-editing enzyme APOBEC-3F (Homo sapiens) (UniProt Q8IUX4). Nature of the assay: qHTS for inhibitors of Vif-A3F interactions: Cherry picks counterscreen. Note: nearly all actives have a fitted effect of over 65% in size. To be noted: HeLa A3F-eYFP/Vif cells, eYFP fluorescence, 24 h; series mostly up to 46.1 µM; activity, negative = inhibitor: at the top concentration. Summed up:
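HeLa cells stably expressing A3F-eYFP and Vif, cultured overnight, then treated 24 h at 37 degrees C with compounds at several concentrations; yellow fluorescence (488 nm Ex/500-530 nm Em) imaged on Acumen; MG132 positive control.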
Consider `CN(C)c1ccc(C=C2SC(=S)N(Cc3ccco3)C2=O)cc1`, for which the Potency is 3.96 µM (active).

`Cc1ccc(C(=O)NN(C)c2nc3ccccc3nc2C(F)(F)F)cc1`: the Potency is 2.8 µM (active).

In the case of `COc1ccc(/C=N/NC(=O)c2cccnc2)cc1COc1ccc(NC(C)=O)cc1`, the Potency was 12.5 µM (active).

Take `CN(C)c1ccc(/C=C2\SC(=S)N(Nc3ncc(C(F)(F)F)cc3Cl)C2=O)cc1`: the Potency was 6.51 µM (active).

With `C[n+]1ccc(/C=C/c2c[nH]c3ccccc23)cc1`, the Potency was 6.51 µM (active).

As for `Clc1ccsc1-c1csc(-c2cccnc2)n1`, the Potency is 15.8 µM (active).

For the compound `CCCCN(CCCC)c1ccc(/C=C/c2ccnc3ccccc23)cc1`, the Potency is 23.1 µM (active).

Regarding `Cc1ccc(NC(=O)CSc2nc3ccc(Nc4nc(N5CCOCC5)nc(N5CCOCC5)n4)cc3s2)cc1`, the Potency is 20.6 µM (active).

As to `COc1cc(NC(=O)C2=C(N3CCOCC3)/C(=C\c3ccc(N(C)C)cc3)CCC2)cc(OC)c1OC`, the Potency was 5.59 µM (active).

With `CCOc1ccccc1Nc1nnc(-c2cc3cc(OC)ccc3oc2=O)s1`, the Potency was 9.2 µM (active).

With `Cc1ccc2nccc(/C=C/c3ccc(N(C)C)cc3)c2c1`, the Potency is 9.2 µM (active).

Consider `CC(C)n1c(O)c(N=Nc2ccc(Cl)nn2)c2ccccc21`, for which the Potency is 18.4 µM (active).

On to `COc1ccc(-c2cc(-c3cccs3)nc3sc(C#N)c(N)c23)cc1`, for which the “activity, negative = inhibitor” value is -19.5% (inactive).

Regarding `O=S(=O)(Nc1nc2ccccc2nc1N1CCc2ccccc2C1)c1ccc(Br)cc1`, the Potency is 23.1 µM (active).

Take `CCc1ccc(/C=N/NC(=O)c2cc(-c3ccncc3)nc3ccccc23)s1`: the Potency was 4.98 µM (active).

Turning to `CN(C)c1ccc(/C=C/c2cc[n+](C)cc2)cc1`, the Potency is 17.7 µM (active).

As for `Cc1ccc(CNC(=O)Cc2ccc(-n3cccc3)cc2)cc1`, the Potency was 3.53 µM (active).

As to `O=C(/C=C/c1cccs1)NCc1ccc2c(c1)OCO2`, the “activity, negative = inhibitor” value was -0.325% (inactive).

For the compound `CCCN1C(=O)/C(=C/C=C2\N(CC)c3ccccc3C2(C)C)SC1=S`, the Potency is 4.44 µM (active).

As to `COc1ccccc1Nc1cc2cc(Br)ccc2c(=O)[nH]1`, the Potency is 7.04 µM (active).

With `COc1cc(OC)c(/C=C/c2ccc3ccccc3[n+]2C)c(OC)c1`, the Potency is 11.6 µM (active).

Consider `COCCN1C(=O)/C(=C/c2ccc(N3CCCC3)cc2)SC1=S`, for which the Potency was 5.17 µM (active).

Consider `COc1cc(N(C)C)c(OC)cc1/C=C/c1ccnc2ccccc12`, for which the Potency was 23.1 µM (active).

In the case of `COc1ccccc1N1N=C(c2ccc([N+](=O)[O-])cc2)CC1c1ccccc1` (stereo not given), the Potency was 1.12 µM (active).

Consider `C=C(C(=O)c1ccccc1)C(C)C(=C)C(=O)c1ccccc1`, for which the Potency is 3.53 µM (active).

For the compound `Cn1cc(/C=C2\SC(=O)N(c3ccccc3)C2=O)c2ccccc21`, the Potency is 16.4 µM (active).

Turning to `COc1cc(C2C(C#N)=C(N)Oc3cc(O)ccc32)cc2c1OCO2` (stereo not given), the Potency was 15.8 µM (active).

Regarding `Cc1ccc2nc(NS(=O)(=O)c3ccc(Cl)cc3)c(Nc3ccc(C(=O)O)cc3)nc2c1`, the Potency was 14.6 µM (active).

For `C=CCn1c(O)c(N=NC(=O)CNC(=O)c2ccco2)c2ccccc21`, the Potency is 11.2 µM (active).

On to `N#CCC(=O)N/N=C/c1ccc(N2N=C(c3ccccc3)CC2c2ccccc2)cc1` (stereo not given), for which the Potency is 16.4 µM (active).

As for `c1ccc(N=NC2=NN(c3ccccc3)CS2)cc1`, the “activity, negative = inhibitor” value was 0.0565% (inactive).

With `Cc1ccccc1NC(=O)c1sc2nc3c(c(-c4ccco4)c2c1N)CCC3`, the “activity, negative = inhibitor” value was -29.3% [at 36.9 µM] (inactive).

Regarding `Cc1ccc2c(c1)sc(-c1ccc(N(C)C)cc1)[n+]2C`, the Potency is 14.6 µM (active).

In the case of `O=Nc1ccc(O)c2ncccc12`, the “activity, negative = inhibitor” value is -23.5% [at 36.9 µM] (inactive).

Turning to `COc1ccc(Cl)cc1NC(=O)CSc1nc2c([nH]c3ccccc32)c(=O)n1-c1ccccc1`, the Potency was 25.9 µM (active).

In the case of `COc1ccc(S(=O)(=O)N2N=C(C)Oc3ccccc3C2=O)cc1`, the Potency is 3.14 µM (active).

In the case of `COC(=O)c1sccc1S(=O)(=O)N(CC(=O)Nc1cc(F)ccc1F)c1ccc(C)c(C)c1`, the “activity, negative = inhibitor” value was -18.6% (inactive).

With `O=C1/C(=C/c2ccc(O)cc2)SC(=S)N1Cc1cccnc1`, the “activity, negative = inhibitor” value was 8.88% (inactive).

In the case of `CN(C)S(=O)(=O)c1ccc2c(c1)/C(=C/c1cc3c([nH]1)CCCC3)C(=O)N2`, the Potency is 2.23 µM (active).

Regarding `Cc1ccc(N2C(=O)CS/C2=C(\C(Cl)=C(Cl)Cl)[N+](=O)[O-])cc1`, the “activity, negative = inhibitor” value is -2.43% (inactive).

Consider `CCOC(=O)c1ccc(/C=C2/C=C(c3ccccc3)N(c3ccc(Cl)c(C(=O)O)c3)C2=O)cc1`, for which the Potency is 20.6 µM (active).

For the compound `N#CC1=C(N)Oc2ccc3ccccc3c2C1c1cccnc1` (stereo not given), the Potency was 2.8 µM (active).

For the compound `O=C(N/N=C/c1ccc(-c2ccc([N+](=O)[O-])cc2)o1)[C@H]1C[C@@H]1c1ccccc1`, the “activity, negative = inhibitor” value is -1.57% (inactive).

In the case of `O=C(Nc1ccc([N+](=O)[O-])cc1)C(Cc1ccccc1)N1C(=O)c2cccc3cccc(c23)C1=O` (stereo not given), the Potency is 15.8 µM (active).

Consider `Cc1ccccc1C1CC(c2cccs2)=NN1S(C)(=O)=O` (stereo not given), for which the “activity, negative = inhibitor” value was -23.5% (inactive).

For `COc1ccc2nc3ccccc3nc2c1NC(=O)c1ccc(Cl)cc1`, the Potency is 23.1 µM (active).

Regarding `COc1ccc(CCNC(=O)CC2(CC3=NS(=O)(=O)c4ccccc4N3)CCCC2)cc1OC`, the “activity, negative = inhibitor” value was -12% [at 36.9 µM] (inactive).

`CN(Cc1cnn(Cc2ccccc2)c1)C(=O)c1cccc(S(=O)(=O)N2CCOCC2)c1`: the Potency is 11.2 µM (active).

Regarding `CN(C)/C=N/C1=C(C#N)C(c2cccs2)c2ccc3ccccc3c2O1` (stereo not given), the Potency was 4.98 µM (active).

In the case of `N#C/C(=C\c1ccc(N2CCOCC2)o1)C(=O)NC1CCCCC1`, the Potency was 14 µM (active).

With `CC[n+]1ccccc1/C=C/c1ccc(N(C)C)cc1`, the Potency is 23.1 µM (active).

Take `CCOC(=O)Cn1c(=O)c(-c2cc(Br)ccc2N)nc2ccccc21`: the Potency was 11.6 µM (active).

`CCN(CC)c1ccc2cc(-c3nnc(-c4cccc(Cl)c4)o3)c(=O)oc2c1`: the Potency was 0.206 µM (active).

As for `CC(C)(C)c1ccc(Cn2c(=O)cnc3ccccc32)cc1`, the “activity, negative = inhibitor” value is -20.8% (inactive).

Take `CC(C)(C)NC(=S)N/N=C\c1ccc(-c2ccc([N+](=O)[O-])cc2)o1`: the Potency is 18.4 µM (active).

Consider `Cc1ccc(-c2nc(SCCOc3ccccc3C)n3[nH]c(=O)cc3n2)cc1`, for which the “activity, negative = inhibitor” value was 4.56% (inactive).

With `Cc1ccc(C(=O)CSc2nc(-c3ccccc3)ccc2C#N)cc1`, the Potency is 16.4 µM (active).

On to `Cc1ccc(CSc2nc(-c3ccc(C(C)(C)C)cc3)nc3cc(=O)[nH]n23)cc1`, for which the “activity, negative = inhibitor” value was -3.11% (inactive).

Regarding `O=C(N/N=C/c1cccs1)c1n[nH]c2c1CCC2`, the Potency was 6.27 µM (active).

Take `Cc1ccc(C)c(N2CCN(C(=O)c3cccn4c(=O)c5sccc5nc34)CC2)c1`: the Potency is 15.8 µM (active).
